{"source": "PubChem BioAssay", "note": "Activity calls are given as the source filed them.", "data": [{"target": "Albumin (Bos taurus) (UniProt P02769)", "sequence (P02769 whole entry, looked up)": "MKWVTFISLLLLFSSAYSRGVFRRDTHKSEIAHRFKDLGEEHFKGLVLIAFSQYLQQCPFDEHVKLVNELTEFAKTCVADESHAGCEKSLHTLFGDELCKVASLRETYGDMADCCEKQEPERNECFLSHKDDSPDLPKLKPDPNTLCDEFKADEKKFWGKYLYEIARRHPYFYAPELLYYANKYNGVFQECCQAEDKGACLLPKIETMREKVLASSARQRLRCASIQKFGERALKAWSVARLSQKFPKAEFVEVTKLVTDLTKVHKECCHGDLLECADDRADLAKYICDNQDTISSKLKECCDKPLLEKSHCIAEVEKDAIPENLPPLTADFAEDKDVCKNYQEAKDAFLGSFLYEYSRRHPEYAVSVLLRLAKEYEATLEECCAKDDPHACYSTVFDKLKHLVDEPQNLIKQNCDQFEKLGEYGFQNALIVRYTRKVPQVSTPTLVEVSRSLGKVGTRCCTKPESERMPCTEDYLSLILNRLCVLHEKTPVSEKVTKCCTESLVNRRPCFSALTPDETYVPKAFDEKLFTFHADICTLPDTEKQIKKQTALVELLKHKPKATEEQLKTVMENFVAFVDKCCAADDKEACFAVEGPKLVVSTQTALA", "assay": "compounds binding labelled BSA control protein – biochemical, small-molecule microarray, Alexa647 label, 635/667 nm fluorescence, artefact control for SMM control protein annotation, profiling panel (AID 1118);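 also: score merges 667 nm emission intensity and signal-to-noise per printed compound spot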", "conditions": "BSA-A647 binding, fluorescence 635 nm, higher = more signal", "values": [{"smiles": "O=C(O)[C@@H]1Cc2c([nH]c3ccccc23)[C@@H](c2ccccc2)N1", "composite z-score": 0.118}, {"smiles": "COc1cc2c(cc1OC)CN(C(=O)[C@@H]1[C@H]3C(=O)O[C@H](c4ccccc4)[C@H](c4ccccc4)N3[C@H](c3ccccc3OCCO)[C@@]13C(=O)Nc1ccccc13)CC2", "composite z-score": 0.665}, {"smiles": "CCCC=C(CCC)[C@@H](NS(=O)(=O)c1ccc(-c2ccccc2)cc1)c1ccc(C(=O)OC)cc1", "composite z-score": -0.0722}, {"smiles": "O=C/C=C/c1ccccc1Cl", "composite z-score": 0.95}, {"smiles": "[N-]=[N+]=NCc1ccccc1[C@H]1OC(c2ccc(OCCCO)cc2)=N[C@@]1(Cc1ccccc1N=[N+]=[N-])C(=O)NCc1ccccc1", "composite z-score": 0.763}, {"smiles": "O=C1c2ccccc2[C@](Cc2ccccc2I)(C(=O)O)[C@H](c2ccc(CO)cc2)N1C1CCCCC1", "composite z-score": 0.823}, {"smiles": "C=CCC(OC(C)=O)[C@@H]1[C@@H](N(Cc2cc3ccccc3o2)C(=O)Cc2ccc(F)cc2)c2cc(OCCCO)ccc2N1C(=O)c1ccc(-c2ccccc2)cc1", "note": "(stereo partly drawn)", "composite z-score": -0.182}]}, {"test_system": "not listed separately", "assay": "probe aXIP binding to arrayed compounds – biochemical, NeuroSMM set, 635/667 nm fluorescence, primary screen (AID 1119);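 also: probe is the protein aXip251-270 applied at 1 µg/mL to compound-printed slides; binding of probe to printed compounds measured as 667 nm fluorescence plus signal to noise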", "conditions": "small-molecule microarray, higher = more signal, called active from +8 up or from −8 down", "values": [{"smiles": "C=CCc1cccc([C@@H]2[C@@H](C)CC[C@H]3C(=O)N4[C@H](c5cccc(CC=C)c5)[C@@H](C)CC[C@H]4C(=O)N23)c1", "composite Z-score": "0.576 (inactive)"}, {"smiles": "CCCCCCc1nc(C2CC2)c(C)c2c1[Si](C(C)C)(C(C)C)OC2", "composite Z-score": "0.485 (inactive)"}, {"smiles": "CC(C)(C)OC(=O)CC[C@]1(C(=O)NCCN2CCOCC2)N=C(c2ccc(OCCCO)cc2)O[C@H]1c1ccccc1CN=[N+]=[N-]", "composite Z-score": "0.192 (inactive)"}, {"smiles": "CCOC(=O)C[C@H]1[C@H](OC(=O)c2ccccc2-c2ccccc2)[C@@H](NC(=O)c2ccc(-c3ccccc3)cc2)c2cc(OCCCO)ccc2N1C(=O)Cc1ccc(OC)cc1", "composite Z-score": "0.0368 (inactive)"}, {"smiles": "C=CCN1C(=O)[C@@]2(Cc3ccccc3)N=C(c3ccc(OCCCO)cc3)O[C@H]2c2ccccc21", "composite Z-score": "1.06 (inactive)"}, {"smiles": "C=CCC(OC(C)=O)[C@@H]1[C@@H](N(Cc2cc3ccccc3o2)C(=O)c2ccc(C)cc2)c2cc(OCCCO)ccc2N1C(=O)c1ccc2ccccc2n1", "note": "(stereo partly drawn)", "composite Z-score": "0.0726 (inactive)"}, {"smiles": "C=C(C(=O)CC[C@H](OC(=O)c1ccccc1-c1ccccc1C(=O)O)c1ccc(CO)o1)C(C)C", "composite Z-score": "-0.555 (inactive)"}, {"smiles": "O=C(CS)NCCCCCNC(=O)[C@H]1C[C@H]2C(=O)N3CCC[C@H]3C(=O)N2[C@H]1c1ccc(O)cc1", "composite Z-score": "-0.17 (inactive)"}, {"smiles": "N#Cc1ccc(NN2C(C(O)CCc3ccccc3)C=CC3C(=O)N(c4ccccc4)C(=O)C32)cc1", "note": "(stereo not drawn)", "composite Z-score": "0.265 (inactive)"}, {"smiles": "O=[N+]([O-])c1ccc(C[n+]2ccc3ccc(O)cc3c2)o1", "composite Z-score": "0.14 (inactive)"}, {"smiles": "Cc1ccc(S[C@]2(C(=O)NC(C)C)CC(=O)N(Cc3cc(C(F)(F)F)cc(C(F)(F)F)c3)[C@@H]2c2ccc(CO)cc2I)cc1", "composite Z-score": "0.0296 (inactive)"}, {"smiles": "COC(=O)[C@@]1(Cc2ccccc2N=[N+]=[N-])N=C(c2ccc(OCCCO)cc2)O[C@H]1c1ccccc1CN=[N+]=[N-]", "composite Z-score": "0.289 (inactive)"}, {"smiles": "O=C(NCc1ccccc1)c1ccc(Br)cc1[N+](=O)[O-]", "composite Z-score": "0.047 (inactive)"}, {"smiles": "C=C(COC)/C(=C/C[C@H](OC(C)=O)c1ccc(OCCO)cc1)c1cnc2ccccc2c1", "composite Z-score": "-0.0473 (inactive)"}, {"smiles": "COc1cc2c(cc1OC)CN(C(=O)[C@H]1[C@@H]3C(=O)O[C@@H](c4ccccc4)[C@@H](c4ccccc4)N3[C@@H](c3ccccc3OCCO)[C@]13C(=O)Nc1ccc(C#CC4(O)CCCCCC4)cc13)CC2", "composite Z-score": "0.267 (inactive)"}, {"smiles": "COCCOC(=O)N1C(=O)[C@@]2(c3cc(C#CCCO)ccc31)[C@H](c1ccc(O)cc1)N1[C@H](c3ccccc3)[C@H](c3ccccc3)OC(=O)[C@H]1[C@@H]2C(=O)Nc1nc2ccccc2s1", "composite Z-score": "-0.0844 (inactive)"}, {"smiles": "CC[C@H]1C2=C3C(CC[C@H]4C(OC)OC[C@](C)([C@@H]34)N(C(=O)OC(C)(C)C)C2)C(CO)C1CO", "note": "(stereo partly drawn)", "composite Z-score": "0.067 (inactive)"}, {"smiles": "CN(C)C(=O)[C@@]1(Cc2ccccc2N=[N+]=[N-])N=C(c2ccc(OCCCO)cc2)O[C@H]1c1ccccc1CN=[N+]=[N-]", "composite Z-score": "0.478 (inactive)"}, {"smiles": "CC(C)[C@H]1NC(=O)[C@@]23C(=O)N[C@@H](Cc4ccccc4)C2[C@H](C)[C@@]2(C)O[C@H]2C3/C=C/C/C=C\\CNC(=O)[C@H](C)NC1=O", "note": "(stereo partly drawn)", "composite Z-score": "-0.0247 (inactive)"}, {"smiles": "O=C1c2ccccc2[C@](Cc2ccccc2I)(C(=O)NCc2ccccc2)[C@H](c2ccc(CO)cc2)N1Cc1ccccc1C(F)(F)F", "composite Z-score": "-0.342 (inactive)"}, {"smiles": "O=C1c2ccccc2[C@](Cc2ccccc2I)(C(=O)NCC(F)(F)F)[C@H](c2ccc(CO)cc2)N1Cc1ccccc1C(F)(F)F", "composite Z-score": "0.34 (inactive)"}, {"smiles": "CCC1=C2CN(Cc3ccccc3Br)[C@@H]([C@@H](O)Cc3ccccc3)C2C=CCC1", "note": "(stereo partly drawn)", "composite Z-score": "1.22 (inactive)"}, {"smiles": "C=CCc1cccc([C@H]2N[C@H](C(=O)O)CC[C@@H]2C)c1", "composite Z-score": "-0.149 (inactive)"}, {"smiles": "COC(=O)C1=CC(c2ccc(CO)cc2)=CC(c2cccs2)N(Cc2cccc(OC(F)(F)F)c2)C=C1C(=O)OC", "note": "(stereo not drawn)", "composite Z-score": "0.639 (inactive)"}, {"smiles": "C=C(CCCC)C(=O)CC[C@@H](OC(=O)c1cccnc1)c1cccc(OCCO)c1", "composite Z-score": "-0.123 (inactive)"}, {"smiles": "CO[C@H]1COC(=O)[C@H](Cc2ccccc2)NC(=O)CC=C[C@@H](C)[C@H](OC)COC(=O)CC=C[C@@H]1C", "composite Z-score": "-0.225 (inactive)"}, {"smiles": "COCCOC(=O)N1C(=O)[C@@]2(c3cc(C#CCC(C(=O)OC)C(=O)OC)ccc31)[C@H](C(=O)N1CCN(c3ncccn3)CC1)[C@H]1C(=O)O[C@H](c3ccccc3)[C@H](c3ccccc3)N1[C@@H]2c1ccc(O)cc1", "composite Z-score": "0.394 (inactive)"}, {"smiles": "CCCC=C(CCC)[C@@H](NS(=O)(=O)c1cccc(C(F)(F)F)c1)c1ccc(C(=O)OC)cc1", "composite Z-score": "0.136 (inactive)"}, {"smiles": "NC(=O)[C@H]1[C@@H]2C(=O)O[C@@H](c3ccccc3)[C@@H](c3ccccc3)N2[C@@H](c2ccc(O)cc2)[C@]12C(=O)Nc1ccc(C#CCCO)cc12", "composite Z-score": "0.049 (inactive)"}, {"smiles": "O=C(O)[C@@H]1Cc2c([nH]c3ccccc23)[C@@H](c2ccccc2)N1", "composite Z-score": "0.756 (inactive)"}, {"smiles": "COc1cc2c(cc1OC)CN(C(=O)[C@@H]1[C@H]3C(=O)O[C@H](c4ccccc4)[C@H](c4ccccc4)N3[C@H](c3ccccc3OCCO)[C@@]13C(=O)Nc1ccccc13)CC2", "composite Z-score": "-0.316 (inactive)"}, {"smiles": "CCCC=C(CCC)[C@@H](NS(=O)(=O)c1ccc(-c2ccccc2)cc1)c1ccc(C(=O)OC)cc1", "composite Z-score": "-0.682 (inactive)"}, {"smiles": "O=C/C=C/c1ccccc1Cl", "composite Z-score": "-0.02 (inactive)"}, {"smiles": "[N-]=[N+]=NCc1ccccc1[C@H]1OC(c2ccc(OCCCO)cc2)=N[C@@]1(Cc1ccccc1N=[N+]=[N-])C(=O)NCc1ccccc1", "composite Z-score": "0.945 (inactive)"}, {"smiles": "O=C1c2ccccc2[C@](Cc2ccccc2I)(C(=O)O)[C@H](c2ccc(CO)cc2)N1C1CCCCC1", "composite Z-score": "0.222 (inactive)"}, {"smiles": "C=CCC(OC(C)=O)[C@@H]1[C@@H](N(Cc2cc3ccccc3o2)C(=O)Cc2ccc(F)cc2)c2cc(OCCCO)ccc2N1C(=O)c1ccc(-c2ccccc2)cc1", "note": "(stereo partly drawn)", "composite Z-score": "-0.765 (inactive)"}]}]}
